Where “and” joins values, the source holds several entries; their conditions need not be identical. Equal entries are not always repeated. In all, about 16,000 compounds went through this assay and about 2,600 (16%) were called active. About 20% were inconclusive and are not listed. The sample holds actives, similar compounds and a random draw of the others, so the mix is not that of the screen. Unmarked numbers belong to inactive results. Calls come from the whole dose curve; as a rule, active = well fitted curve in the direction sought with a large enough effect; inconclusive = small, poorly fitted or top-dose-only effect, or effect the other way; inactive = no such curve, though single readings can be large or run the other way.
The molecules below were run against Cytochrome P450 2D6 (Homo sapiens) (UniProt P10635) (assay: Cytochrome panel assay with activity outcomes). Details: recombinant CYP, pro-luciferin dealkylation, luminescence, p450-cyp2d6; series mostly up to 57.1 µM; activity, negative = inhibition: at the top concentration.
Cytochrome P450 2D6 (Homo sapiens), sequence (P10635 whole entry, looked up): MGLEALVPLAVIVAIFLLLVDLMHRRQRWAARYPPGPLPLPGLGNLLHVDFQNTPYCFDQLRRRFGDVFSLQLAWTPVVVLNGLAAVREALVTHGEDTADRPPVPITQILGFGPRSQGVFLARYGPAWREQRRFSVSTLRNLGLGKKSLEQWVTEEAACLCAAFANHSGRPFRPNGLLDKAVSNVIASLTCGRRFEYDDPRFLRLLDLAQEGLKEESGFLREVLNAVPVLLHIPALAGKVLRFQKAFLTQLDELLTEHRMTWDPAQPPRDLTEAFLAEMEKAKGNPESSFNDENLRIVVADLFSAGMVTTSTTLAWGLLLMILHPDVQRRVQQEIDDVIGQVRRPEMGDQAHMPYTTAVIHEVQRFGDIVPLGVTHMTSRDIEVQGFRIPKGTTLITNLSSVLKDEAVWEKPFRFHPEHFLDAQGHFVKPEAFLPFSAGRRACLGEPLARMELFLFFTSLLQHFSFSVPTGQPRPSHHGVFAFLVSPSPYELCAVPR
% is set by controls: 0 for no effect and ±100 for the full control effect.

Structure (SMILES) | AC50 | activity, negative = inhibition
CC(=O)O[C@H]1CC[C@@]2(C)C(=CC[C@@H]3[C@H]2CC[C@]2(C)C(=O)CC[C@H]32)C1 | – | -6.32% [at 25.6 µM]
O=C(O)c1ccccc1-c1c2cc(Br)c(=O)cc-2oc2[c]([Hg])c(O)c(Br)cc12 | – | -18.3% [at 25.6 µM]
O=C(O)[C@@H]1C[C@H]1[C@@H](NP(=O)(c1ccccc1)c1ccccc1)c1ccccc1 | – | -3.03%
N[C@@H](Cc1ccccc1)P(=O)(O)O | – | -3.26% [at 11.4 µM]
COc1ccc2[nH]c3c(c2c1)CCNC3 | 12.6 µM (active) | –
Ic1ccccc1CN[C@@H]1C2CCN(CC2)[C@H]1C(c1ccccc1)c1ccccc1 | 0.0631 µM (active) | –
COCCNC(=S)NC1CC2CCCC(C1)N2Cc1cccs1 (centres undefined) | 0.398 µM (active) | –
CC(C)CN1CC2(CCN(C(=O)c3ccncc3)CC2)C1 | 3.98 µM (active) | –
CN(C)c1ccc(NC(=O)CN2C(=O)CN=C(c3ccccc3)c3ccccc32)cc1 | – | -11.3%
Oc1ccc(CCNCc2cc3c(cc2Br)OCO3)cc1 | 0.316 µM (active) | –
CCN(CC)c1ncnc2c1ncn2[C@@H]1O[C@@H](COP(=O)(O)OP(=O)(O)C(Br)(Br)P(=O)(O)O)[C@H](O)[C@@H]1O | – | -10.4%
C[C@@]12CC[C@@H]3[C@H](CCC4=CC(=O)CC[C@]43C)[C@@H]1CC[C@@H]2C(=O)Cn1cnc2c(=S)nc[nH]c21 | – | 7.22% [at 11.4 µM]
C[C@@H]1O[C@H](O[C@H]2C[C@@H](O)[C@@]3(CO)[C@H]4[C@@H](O)C[C@]5(C)[C@@H](C6=CC(=O)OC6)CC[C@]5(O)[C@H]4CC[C@]3(O)C2)[C@@H](O)[C@H](O)[C@@H]1O | – | 2.17% [at 25.6 µM]
C(=NC12CN3CN(CN(C3)C1)C2)c1cccs1 | – | 5.66%
COc1ccc(NC(=O)N2CC[C@@]3(CCCN(C(=O)Oc4ccccc4)C3)C2)cc1 | 6.31 µM (active) | –
C(=C/c1ccccc1)/CN1CCN(CCOC(c2ccccc2)c2ccccc2)CC1 | 5.01 µM (active) | –
c1ccc(CN2CCN(Cc3ccc4c(c3)OCCO4)CC2)cc1 | 12.6 µM (active) | –
CC(=O)NBr | – | 4.43%
CCOC(=O)C1Cc2c([nH]c3ccccc23)CN1 (centres undefined) | 12.6 µM (active) | –
O=P(Nc1c(Cl)cccc1Cl)(c1ccccc1)c1nc2c(s1)CCCC2 (centres undefined) | – | -6.06%

Structure (SMILES) | AC50 | activity, negative = inhibition
CCCCN1C(=O)/C(=C\c2ccco2)C(=O)N(CCc2ccccc2)C1=O | – | 8.02%
N#CC(=C(/N)Sc1ccccc1N)/C(C#N)=C(/N)Sc1ccccc1N | 0.02 µM (active) | –
COc1cc(CNC(=O)CCCC/C=C\C(C)C)ccc1O | – | -14.5% [at 25.6 µM]
O=[N+]([O-])c1ccc2nc(N3CCNCC3)ccc2c1 | – | -12.8%
O=C(CCCN1CCC2(CC1)C(=O)NCN2c1ccccc1)c1ccc(F)cc1 | 2.51 µM (active) and 1 µM (active) and 1.58 µM (active) | –
CC(=O)O[C@H]1CC[C@@]2(C)[C@@H](CC[C@H]3[C@H]2CC(=O)[C@@]2(C)[C@@H]3C[C@H]3CC(C)=CC(=O)[C@H]32)C1 | – | 2.72% [at 11.4 µM]
[N-]=[N+]=NCC(=O)c1c[nH]c(=O)[nH]c1=O | – | 8.7% [at 11.4 µM]
CCN(CC)c1ccc(/C=C2/C(=O)NC(=O)N(CC3CCCO3)C2=O)cc1 (centres undefined) | – | -5.7%
CC[C@]1([C@H]2O[C@@H]([C@@H]3O[C@](O)(CO)[C@@H](C)C[C@H]3C)C[C@H]2C)CC[C@@H]([C@]2(C)CC[C@@]3(C[C@@H](O)[C@@H](C)[C@@H]([C@H](C)[C@H](OC)[C@H](C)C(=O)O)O3)O2)O1 | – | 1.92% [at 25.6 µM]
Cn1c(=O)c2[nH]cnc2n(C)c1=O | – | 2.65% [at 25.6 µM]
C/C(=N\OC(=O)NC(C)C)c1sc(-c2ccccc2)nc1C | – | -28.9%
CC(=O)[C@]1(O)CC[C@@H]2[C@H]3C[C@@H](C)C4=CC(=O)CC[C@@]4(C)[C@H]3[C@@H](O)C[C@]21C | – | 1.26% [at 11.4 µM]
CCN(CC)CCn1ncc2c(N)ncnc21 | – | 4.3% [at 11.4 µM]
CCC1(C)CC(=O)NC(=O)C1 | – | 3.83% [at 25.6 µM]
CC(C)N[C@@H](C)Cc1ccc(I)cc1 | 0.1 µM (active) | –
N#Cc1ccc(CN2CCCC3(CCN(C(=O)Oc4ccccc4)CC3)C2)cc1 | – | -4.69%
C[C@H](N[C@@H](C)CCc1ccccc1)[C@H](O)c1ccc(O)cc1 | 2 µM (active) | –
CCCn1c(C)c(C(=O)c2ccc3ccccc3c2)c2ccccc21 | – | -5.36%
Cc1c([C@@H](C)[C@H]2NC[C@H](C)C[C@@H]2O)ccc2c1C[C@@H]1[C@H]2CC=C2C[C@@H](O)CC[C@@]21C | – | 9.78% [at 11.4 µM]

Source: PubChem BioAssay AID1851 (National Center for Advancing Translational Sciences (NCATS), 2009)
